The source made the active and inactive calls.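 The calls were made as follows, unless noted: active = NADPH fluorescence slope more negative than the mean of all samples by about 3 SD, 99.7% confidence; inactive = the rest.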
Columns and labels:
[1] = inhibitors of TNFa-induced NFkB p65 translocation, primary screen, imaging, HUVEC, MLSMR starter and 10KST1 sets (AID 438;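 active = inhibition above 20% together with a positive visual image hit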;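 also: compound added about 3h40 before a 20 min TNFalpha stimulation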;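 as to inhibition: signal is the nuclear over cytoplasmic p65 intensity ratio per well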); conditions: HUVEC TNFa-induced p65 nuclear translocation; cell count: measured here: nuclei count (cytotoxicity indicator), at 2.08 µM; inhibition: at 2 µM, stronger effect = higher value, 0% TNFa-plus-vehicle, 100% no-TNFa wells
[2] = inhibitors of mutant huntingtin aggregation, primary screen, imaging, exon1htt(103Q)mCFP cells, high-content imaging (AID 483;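 active = visual image review flags a hit and inhibition of aggregation exceeds 20%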;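 also: compound exposure lasted 3 days before fixation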;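 as to nuclei count: percent of the per-plate median nuclei count of sample wells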); conditions: exon1htt(103Q)mCFP cell line, aggregate imaging, at 2 µM; inhibition of aggregation: stronger effect = higher value; nuclei count: measured here: cell count, toxicity
[3] = inhibitors of E-selectin induction by TNFa, primary screen, imaging, HUVEC, immunofluorescence, MLSMR starter and 10KST1 sets (AID 487;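 active = visually confirmed hit in the image check and inhibition above 20%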;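 as to inhibition: signal is fraction of cell area covered by stained E-selectin grains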;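 as to nuclei count: 100% = median nuclei count of all wells on the same plate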); conditions: HUVEC TNFalpha-induced E-selectin immunofluorescence imaging, at 2 µM; inhibition: stronger effect = higher value; nuclei count: measured here: cell number, toxicity
[4] = target: Voltage-gated potassium channel subunit beta-2 (Rattus norvegicus) (UniProt P62483); assay: KvBeta enzyme negative modulators, primary screen, biochemical, NADPH fluorescence (AID 622;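 active = fluorescence slope higher than the sample average by over 3 SD, cut at about -0.22 in these data, passing the limit was not always enough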;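 also: slope of raw intensity against log time taken from 70 to 1610 s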); conditions: recombinant KvBeta, 4-cyanobenzaldehyde reduction, at 10 µM, stronger effect = higher value
[5] = target: Voltage-gated potassium channel subunit beta-2 (Rattus norvegicus) (UniProt P62483); assay: KvBeta positive modulators, primary screen, biochemical, NADPH fluorescence (AID 623); conditions: Recombinant KvBeta, NADPH fluorescence decrease slope, 10 min; at 10 µM; stronger effect = lower value;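 also: fluorescence intensity change per second fitted from 20 to 320 s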
[6] = target: Muscarinic acetylcholine receptor M4 (Homo sapiens) (UniProt P08173); assay: compounds altering M4/GIRK thallium flux, either direction, primary screen, M4 allosteric agonist project, cell-based, HEK293 M4/GIRK, BTC-AM (AID 625;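 active = fluorescence slope after compound addition differing from the mean of all tested samples at 99.7% confidence, mostly higher but some lower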;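 also: thallium influx through GIRK channels coupled to M4 in HEK293 cells with BTC-AM dye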); conditions: at 10 µM, actives lie on both sides
[7] = inhibitors of Sendai virus-induced IRF3 signaling, primary screen, TLR/RLR signaling modifier project, cell-based, Sendai virus stimulus, luciferase, 10K MLSCN set (AID 602276;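 active = inhibition at or above 50% at 10 µM; inactive = inhibition below 50%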;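 also: firefly luciferase from ISG56 promoter only with Renilla not read in this screen; 0% = Sendai virus plus DMSO and 100% = medium plus DMSO without virus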); conditions: HEK293 RL24 IRF3 luciferase reporter, at 10 µM, stronger effect = higher value
[8] = inhibitors of poly I:C-induced TLR3 signaling, primary screen, cell-based, poly I:C stimulus, luciferase, 10K MLSCN set (AID 602277;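 active = inhibition of the reporter signal at or above 50%; inactive = inhibition below 50%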); conditions: HEK293-TLR3 RL24 IRF3 luciferase reporter, at 10 µM, stronger effect = higher value

Sequence of Voltage-gated potassium channel subunit beta-2 (Rattus norvegicus) (P62483 whole entry, looked up): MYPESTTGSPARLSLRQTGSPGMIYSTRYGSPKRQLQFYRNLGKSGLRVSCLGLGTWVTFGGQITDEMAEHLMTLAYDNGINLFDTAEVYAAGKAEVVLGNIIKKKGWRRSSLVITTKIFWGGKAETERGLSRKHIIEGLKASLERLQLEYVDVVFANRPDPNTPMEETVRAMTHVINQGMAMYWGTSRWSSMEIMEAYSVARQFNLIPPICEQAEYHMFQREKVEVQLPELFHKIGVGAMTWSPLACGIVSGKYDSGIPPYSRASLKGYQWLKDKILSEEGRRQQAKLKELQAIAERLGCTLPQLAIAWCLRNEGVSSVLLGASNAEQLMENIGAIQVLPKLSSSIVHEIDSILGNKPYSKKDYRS
Sequence of Muscarinic acetylcholine receptor M4 (Homo sapiens) (P08173 whole entry, looked up): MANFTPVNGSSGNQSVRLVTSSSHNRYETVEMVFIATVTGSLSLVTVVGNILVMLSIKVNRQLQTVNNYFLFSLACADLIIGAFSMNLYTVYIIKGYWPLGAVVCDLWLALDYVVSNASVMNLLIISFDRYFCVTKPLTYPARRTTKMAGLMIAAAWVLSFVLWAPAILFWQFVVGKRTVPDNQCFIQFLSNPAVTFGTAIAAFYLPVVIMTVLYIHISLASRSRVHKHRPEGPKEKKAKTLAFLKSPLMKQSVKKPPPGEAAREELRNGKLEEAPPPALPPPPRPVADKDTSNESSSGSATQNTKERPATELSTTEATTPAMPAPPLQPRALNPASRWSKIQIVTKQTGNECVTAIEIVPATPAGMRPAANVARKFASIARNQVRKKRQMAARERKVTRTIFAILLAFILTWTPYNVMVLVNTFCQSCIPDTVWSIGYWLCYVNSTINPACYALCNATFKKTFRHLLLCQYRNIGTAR

Row | SMILES | cell count [1] | inhibition [1] | inhibition of aggregation [2] | nuclei count [2] | inhibition [3] | nuclei count [3] | fluorescence slope [4] | NADPH fluorescence slope [5] | fluorescence slope [6] | inhibition [7] | inhibition [8]
1 | Cc1cc(C)c2c(N)c(C(=O)N3CCN(c4ncccn4)CC3)sc2n1 | 663 | -9.1% (inactive) | 5.1% (inactive) | 69.4% | -10.2% (inactive) | 101% | -0.559 (inactive) | -1.8e-05 (inactive) | 0.00421 (inactive) | -3.01% (inactive) | -25.1% (inactive)
2 | COc1ccc(OC)c(C2=NOC(C(=O)Nc3cccnc3)C2)c1 (stereo not drawn) | 738 | -14.3% (inactive) | -1.9% (inactive) | 100% | -31.9% (inactive) | 93% | -0.561 (inactive) | 5.2e-07 (inactive) | 0.00522 (inactive) | 4.03% (inactive) | 2.04% (inactive)
3 | Cc1ccc(-c2noc(C3CCCN(C(=O)c4ccc(F)cc4F)C3)n2)cc1 (stereo not drawn) | 753 | -11.3% (inactive) | 1.1% (inactive) | 58.6% | -21.5% (inactive) | 124% | -0.274 (inactive) | -6.5e-06 (inactive) | 0.00592 (inactive) | -9.91% (inactive) | -43.3% (inactive)
4 | CCCc1cc(C(N)=O)c(NC(=O)c2ccco2)s1 | 356 | -5.6% (inactive) | 2.7% (inactive) | 97.2% | -45% (inactive) | 111% | -0.54 (inactive) | -5.6e-05 (inactive) | 0.00337 (inactive) | -0.517% (inactive) | -22.9% (inactive)
5 | COc1cccc(OCc2nc3c4cnn(-c5ccccc5)c4ncn3n2)c1 | 418 | -6.7% (inactive) | -8.8% (inactive) | 104% | -118% (inactive) | 110% | -0.576 (inactive) | 1.4e-05 (inactive) | 0.00593 (inactive) | 8.13% (inactive) | -16.4% (inactive)
6 | COCCn1c(NCc2ccc(C)cc2)nc2c1c(=O)[nH]c(=O)n2C | 848 | 6.8% (inactive) | 29.4% (inactive) | 91.9% | 9.9% (inactive) | 110% | -0.543 (inactive) | -2.1e-05 (inactive) | 0.00577 (inactive) | 7.9% (inactive) | 13.3% (inactive)
7 | COc1ccc(/C(O)=C2/C(=O)C(=O)N(Cc3cccnc3)C2c2ccncc2)cc1F (stereo not drawn) | 574 | -7.6% (inactive) | -2.8% (inactive) | 106% | -3.5% (inactive) | 117% | -0.574 (inactive) | -8.3e-05 (inactive) | 0.00672 (inactive) | 8.93% (inactive) | 16.5% (inactive)
8 | COC(=O)c1ccc(-c2ccc(CNCC(O)c3ccccc3)o2)cc1 (stereo not drawn) | 400 | 3.2% (inactive) | -6% (inactive) | 111% | -27.1% (inactive) | 115% | -0.313 (inactive) | -1.1e-05 (inactive) | 0.00598 (inactive) | 13.2% (inactive) | 13.8% (inactive)
9 | COc1ccc(CCNC(=O)c2cc(-c3cc(C)c(C)cc3O)n[nH]2)cc1OC | 434 | 2.8% (inactive) | 8.6% (inactive) | 88.9% | -83.7% (inactive) | 145% | -0.444 (inactive) | -0.000364 (inactive) | 0.00555 (inactive) | 9.16% (inactive) | 9.05% (inactive)
10 | CSc1nnc2c3ccccc3n(Cc3ccccc3)c2n1 | 295 | -0.5% (inactive) | 3.5% (inactive) | 92.5% | 30.6% (inactive) | 86.1% | -0.45 (inactive) | -4.8e-05 (inactive) | 0.00511 (inactive) | 19.7% (inactive) | 17% (inactive)
11 | FC(F)(F)COc1nc(N2CCCCC2)nc(N2CCNCC2)n1 | 372 | -7.9% (inactive) | -3.5% (inactive) | 99.5% | 13.6% (inactive) | 109% | -0.321 (inactive) | -5.4e-05 (inactive) | 0.00559 (inactive) | 4.6% (inactive) | 21.6% (inactive)
12 | Cc1ccc(S(=O)(=O)N(C)CC(=O)NC2CCCC2)cc1 | 226 | 10.1% (inactive) | 1.1% (inactive) | 90.7% | -98.8% (inactive) | 148% | -0.453 (inactive) | -2.6e-05 (inactive) | 0.00453 (inactive) | 10.5% (inactive) | 29.4% (inactive)
13 | COc1ccccc1N(CC(=O)NCc1ccccc1)S(C)(=O)=O | 665 | -8.2% (inactive) | 6.6% (inactive) | 106% | -67.8% (inactive) | 114% | -0.28 (inactive) | -4.1e-05 (inactive) | 0.00584 (inactive) | -3.25% (inactive) | 14% (inactive)
14 | O=C1CSC(c2cccc(F)c2)N1c1ccccc1F (stereo not drawn) | 650 | -15.7% (inactive) | 36.5% (inactive) | 118% | -120% (inactive) | 100% | -0.614 (inactive) | 6.1e-06 (inactive) | 0.00376 (inactive) | 15% (inactive) | 18.1% (inactive)
15 | CCC(=O)N1CCCc2cc(S(=O)(=O)N3CCCc4ccccc43)ccc21 | 684 | 2.1% (inactive) | -1.8% (inactive) | 100% | -142% (inactive) | 125% | -0.552 (inactive) | 3.3e-05 (inactive) | 0.00501 (inactive) | 20% (inactive) | 34% (inactive)
16 | Cc1nc(=S)n(-c2ccccc2)[nH]1 | 638 | -5% (inactive) | 16.1% (inactive) | 113% | -31.2% (inactive) | 120% | -0.538 (inactive) | -1.9e-05 (inactive) | 0.00665 (inactive) | 11.3% (inactive) | 10.6% (inactive)
17 | CCOc1cc(C2c3c(n[nH]c3C)C(=O)N2c2ccc(Br)cc2)ccc1O (stereo not drawn) | 572 | -2.3% (inactive) | 7.8% (inactive) | 109% | -89.9% (inactive) | 110% | -0.373 (inactive) | -8.6e-06 (inactive) | 0.00604 (inactive) | 30.1% (inactive) | 30% (inactive)
18 | CCOC(=O)CSc1nc2ccccc2c(=O)n1CCN1CCOCC1 | 513 | -3.4% (inactive) | -7.1% (inactive) | 96.3% | 4.2% (inactive) | 109% | -0.474 (inactive) | -1.3e-06 (inactive) | 0.00551 (inactive) | -2.06% (inactive) | 17.7% (inactive)
19 | Cc1ccc2nc(NC(=O)C3CCN(S(=O)(=O)c4cccc5nsnc45)CC3)sc2c1 | 540 | 0% (inactive) | -1.9% (inactive) | 105% | 38.3% (inactive) | 100% | -0.414 (inactive) | -9.1e-05 (inactive) | 0.00593 (inactive) | -4.97% (inactive) | -45% (inactive)
20 | Cc1ccccc1NC(=O)C1CCN(c2cnccn2)CC1 | 304 | 2.2% (inactive) | -10.2% (inactive) | 86.3% | -42.9% (inactive) | 111% | -0.543 (inactive) | -1.5e-06 (inactive) | 0.00512 (inactive) | 5.1% (inactive) | 15.6% (inactive)
21 | CC1=C(C(N)=O)C(c2ccc(Cl)cc2Cl)n2ncnc2N1 (stereo not drawn) | 631 | -2.5% (inactive) | 18.4% (inactive) | 105% | -129% (inactive) | 106% | -0.558 (inactive) | 2e-05 (inactive) | 0.00707 (inactive) | 29.3% (inactive) | 33.2% (inactive)
22 | Cc1ccc(C(=O)CCC2CCCC2=O)cc1 (stereo not drawn) | 718 | -21.6% (inactive) | -2.7% (inactive) | 86.9% | 22.6% (inactive) | 97.8% | -0.263 (inactive) | -3.8e-05 (inactive) | 0.00558 (inactive) | -20.4% (inactive) | -124% (inactive)
23 | C=CCn1c(=O)[nH]c2cc(C(=O)N3CCN(c4cc(C)ccc4C)CC3)ccc2c1=O | 481 | -28.5% (inactive) | -1.6% (inactive) | 109% | -67.4% (inactive) | 127% | -0.245 (inactive) | -2.6e-05 (inactive) | 0.00726 (inactive) | 14.1% (inactive) | -2.95% (inactive)
24 | CCCCNC(=O)c1cc(-c2ccc(F)cc2)on1 | 240 | -2.8% (inactive) | 5.2% (inactive) | 106% | -39.2% (inactive) | 120% | -0.483 (inactive) | -3.3e-05 (inactive) | 0.00454 (inactive) | -21.5% (inactive) | -168% (inactive)
25 | COc1ccc(C(C(C(=O)c2cccs2)N2CCOCC2)N2CCOCC2)cc1OC (stereo not drawn) | 704 | 3.6% (inactive) | 6.6% (inactive) | 115% | 15.2% (inactive) | 106% | -0.603 (inactive) | -3.1e-05 (inactive) | 0.00372 (inactive) | 8.73% (inactive) | 2.75% (inactive)
26 | Cc1ccc(C)c(SCC(=O)Nc2nnc(-c3ccccc3)o2)c1 | 395 | -16.8% (inactive) | -12.6% (inactive) | 99.9% | -16.3% (inactive) | 124% | -0.586 (inactive) | -3.2e-05 (inactive) | 0.00772 (inactive) | 13.5% (inactive) | 19.4% (inactive)
27 | Cc1cccc(N(C)C(=O)c2cc3cc4ccc(C)cc4nc3o2)c1 | 214 | -0.3% (inactive) | 11.5% (inactive) | 92.4% | -24.7% (inactive) | 109% | -0.396 (inactive) | -2.9e-05 (inactive) | 0.00523 (inactive) | 37.8% (inactive) | -34.7% (inactive)
28 | Cc1cc2c(nn1)CCC/C2=N\O | 350 | 4.3% (inactive) | 9.7% (inactive) | 99.1% | 14.6% (inactive) | 110% | -0.552 (inactive) | 2.3e-05 (inactive) | 0.00403 (inactive) | 17.4% (inactive) | 19.5% (inactive)

— PubChem BioAssay
